# Experiments:
# Test in all cases: DAPPL (digital affinity profiling via proximity ligation, sequencing); 10 mM Tris-HCl pH 7.5, 50 mM NaCl, 1 mM DTT, 4% glycerol, room temperature, 30 min; GST-TFs on glutathione beads, 16-mer random dsDNA library, 0.1% formaldehyde crosslink after washing; high values mean tight binding
# FEV = molecular target: T1, FEV (Homo sapiens, UniProt Q99581 1-238); conditions: protein: recombinant; tags: N-terminal GST; dsDNA, one strand shown
# T1 sequence: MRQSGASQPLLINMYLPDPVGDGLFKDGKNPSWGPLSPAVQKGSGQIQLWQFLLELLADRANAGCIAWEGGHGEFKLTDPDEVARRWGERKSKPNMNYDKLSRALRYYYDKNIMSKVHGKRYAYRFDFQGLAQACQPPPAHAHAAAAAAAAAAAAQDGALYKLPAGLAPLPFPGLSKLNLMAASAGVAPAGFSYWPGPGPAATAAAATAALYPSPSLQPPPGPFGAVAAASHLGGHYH
# How it was run: (§1)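 Sequencing on an Illumina NextSeq500 followed washing, crosslinking with 0.1% formaldehyde, proximity ligation (BsaI/T4 ligase, 1 h, 37 °C) and PCR amplification of pools that had been incubated for 30 min at room temperature with 200 nmole of a random double-stranded 16-mer DNA library in Tris/NaCl/DTT/glycerol buffer. Each pool held DNA-barcoded human transcription factors, expressed in yeast as GST fusions and captured on glutathione beads, plus a tag-only sample. Binding signal is a hexamer's read frequency for a factor divided by its frequency in the tag-only sample.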
# ETV5 = ETV5 (Homo sapiens, UniProt P41161 1-510); conditions: protein: recombinant; tags: N-terminal GST; dsDNA, one strand shown
# Chain of ETV5 (P41161 whole entry): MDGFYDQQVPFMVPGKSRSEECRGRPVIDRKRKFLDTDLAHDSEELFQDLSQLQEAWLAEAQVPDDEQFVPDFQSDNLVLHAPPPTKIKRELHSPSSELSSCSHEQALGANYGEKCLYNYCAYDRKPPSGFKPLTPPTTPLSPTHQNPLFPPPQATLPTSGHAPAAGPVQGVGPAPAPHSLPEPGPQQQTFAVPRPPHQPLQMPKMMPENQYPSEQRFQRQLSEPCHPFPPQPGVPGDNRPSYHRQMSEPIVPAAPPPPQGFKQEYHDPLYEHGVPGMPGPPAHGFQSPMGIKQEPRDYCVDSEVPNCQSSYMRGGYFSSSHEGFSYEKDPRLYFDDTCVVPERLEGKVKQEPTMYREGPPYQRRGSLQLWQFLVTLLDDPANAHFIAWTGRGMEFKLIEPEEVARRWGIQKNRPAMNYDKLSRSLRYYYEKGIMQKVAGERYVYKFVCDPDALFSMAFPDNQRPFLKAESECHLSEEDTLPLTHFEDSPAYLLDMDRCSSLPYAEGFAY
# How it was run: as §1
# HSF1 = HSF1 (Homo sapiens, UniProt Q00613 1-529); conditions: protein: recombinant; tags: N-terminal GST; chain copies: 3; dsDNA, one strand shown
# Chain of HSF1 (Q00613 whole entry): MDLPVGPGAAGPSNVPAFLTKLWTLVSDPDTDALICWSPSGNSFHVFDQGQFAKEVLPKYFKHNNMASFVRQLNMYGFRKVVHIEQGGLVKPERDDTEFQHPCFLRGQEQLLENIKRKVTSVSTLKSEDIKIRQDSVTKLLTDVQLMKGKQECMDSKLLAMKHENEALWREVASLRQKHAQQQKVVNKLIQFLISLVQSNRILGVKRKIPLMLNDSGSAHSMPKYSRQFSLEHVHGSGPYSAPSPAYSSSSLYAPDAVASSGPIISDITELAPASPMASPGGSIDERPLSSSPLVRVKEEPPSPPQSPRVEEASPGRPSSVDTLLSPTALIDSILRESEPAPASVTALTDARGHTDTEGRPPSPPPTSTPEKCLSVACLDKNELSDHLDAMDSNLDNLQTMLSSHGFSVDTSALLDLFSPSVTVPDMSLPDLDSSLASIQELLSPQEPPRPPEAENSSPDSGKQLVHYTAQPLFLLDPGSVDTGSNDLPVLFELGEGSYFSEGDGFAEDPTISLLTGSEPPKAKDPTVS
# How it was run: as §1
# SPIC = molecular target: T2, SPIC (Homo sapiens, UniProt Q8N5J4 1-248); conditions: protein: recombinant; tags: N-terminal GST; dsDNA, one strand shown
# T2 sequence: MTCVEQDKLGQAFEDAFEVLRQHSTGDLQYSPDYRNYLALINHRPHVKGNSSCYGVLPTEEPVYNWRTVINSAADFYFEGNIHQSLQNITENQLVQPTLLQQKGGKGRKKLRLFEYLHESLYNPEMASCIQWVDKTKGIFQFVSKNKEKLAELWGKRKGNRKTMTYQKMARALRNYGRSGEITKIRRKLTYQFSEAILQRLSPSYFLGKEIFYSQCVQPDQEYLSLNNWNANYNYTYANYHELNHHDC
# How it was run: as §1
# ELF4 = ELF4 (Homo sapiens, UniProt Q99607 1-663); conditions: protein: recombinant; tags: N-terminal GST; dsDNA, one strand shown
# Chain of ELF4 (Q99607 whole entry): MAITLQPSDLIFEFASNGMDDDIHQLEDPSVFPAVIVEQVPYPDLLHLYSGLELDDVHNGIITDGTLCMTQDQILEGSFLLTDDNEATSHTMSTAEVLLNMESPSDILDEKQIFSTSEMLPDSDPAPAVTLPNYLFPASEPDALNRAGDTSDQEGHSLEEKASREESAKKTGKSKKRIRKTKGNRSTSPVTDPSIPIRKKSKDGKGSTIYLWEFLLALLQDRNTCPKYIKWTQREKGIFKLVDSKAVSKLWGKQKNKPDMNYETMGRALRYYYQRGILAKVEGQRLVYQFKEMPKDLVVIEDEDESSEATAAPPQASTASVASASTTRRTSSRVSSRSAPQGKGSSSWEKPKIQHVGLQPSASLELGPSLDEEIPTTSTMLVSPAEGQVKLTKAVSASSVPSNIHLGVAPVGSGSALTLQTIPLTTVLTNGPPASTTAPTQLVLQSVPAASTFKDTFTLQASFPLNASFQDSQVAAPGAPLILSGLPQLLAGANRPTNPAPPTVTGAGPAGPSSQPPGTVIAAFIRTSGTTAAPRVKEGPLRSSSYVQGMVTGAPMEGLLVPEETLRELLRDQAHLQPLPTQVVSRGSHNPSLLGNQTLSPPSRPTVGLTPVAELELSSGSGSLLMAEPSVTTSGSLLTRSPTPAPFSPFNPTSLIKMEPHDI
# How it was run: as §1
# ELK4 = molecular target: T3, ELK4 (Homo sapiens, UniProt P28324-2 1-405); conditions: protein: recombinant; tags: N-terminal GST; dsDNA, one strand shown
# T3 sequence: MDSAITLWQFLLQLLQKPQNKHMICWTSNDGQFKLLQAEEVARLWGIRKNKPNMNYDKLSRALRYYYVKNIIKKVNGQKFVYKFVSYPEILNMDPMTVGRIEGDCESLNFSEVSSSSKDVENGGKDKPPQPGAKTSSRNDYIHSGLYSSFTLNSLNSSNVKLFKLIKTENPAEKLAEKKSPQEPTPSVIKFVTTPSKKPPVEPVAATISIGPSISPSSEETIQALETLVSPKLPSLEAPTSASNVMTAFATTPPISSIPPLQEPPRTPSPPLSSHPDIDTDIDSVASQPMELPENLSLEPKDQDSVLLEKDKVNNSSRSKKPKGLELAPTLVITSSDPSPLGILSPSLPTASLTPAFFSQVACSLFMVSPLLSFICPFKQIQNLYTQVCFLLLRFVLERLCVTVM
# How it was run: as §1
# ETV2 = molecular target: T4, ETV2 (Homo sapiens, UniProt O00321 1-342); conditions: protein: recombinant; tags: N-terminal GST; dsDNA, one strand shown
# T4 sequence: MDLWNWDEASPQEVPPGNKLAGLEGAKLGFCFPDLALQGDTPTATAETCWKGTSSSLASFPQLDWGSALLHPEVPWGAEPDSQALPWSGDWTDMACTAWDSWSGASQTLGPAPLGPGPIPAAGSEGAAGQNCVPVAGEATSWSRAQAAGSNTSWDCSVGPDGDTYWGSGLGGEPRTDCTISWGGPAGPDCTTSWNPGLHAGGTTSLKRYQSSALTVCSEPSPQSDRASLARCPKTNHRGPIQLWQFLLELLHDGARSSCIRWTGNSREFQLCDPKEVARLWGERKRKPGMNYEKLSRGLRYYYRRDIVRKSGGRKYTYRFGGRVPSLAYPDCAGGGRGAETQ
# How it was run: as §1
# ELF3 = molecular target: T5, ELF3 (Homo sapiens, UniProt P78545 1-371); conditions: protein: recombinant; tags: N-terminal GST; dsDNA, one strand shown
# T5 sequence: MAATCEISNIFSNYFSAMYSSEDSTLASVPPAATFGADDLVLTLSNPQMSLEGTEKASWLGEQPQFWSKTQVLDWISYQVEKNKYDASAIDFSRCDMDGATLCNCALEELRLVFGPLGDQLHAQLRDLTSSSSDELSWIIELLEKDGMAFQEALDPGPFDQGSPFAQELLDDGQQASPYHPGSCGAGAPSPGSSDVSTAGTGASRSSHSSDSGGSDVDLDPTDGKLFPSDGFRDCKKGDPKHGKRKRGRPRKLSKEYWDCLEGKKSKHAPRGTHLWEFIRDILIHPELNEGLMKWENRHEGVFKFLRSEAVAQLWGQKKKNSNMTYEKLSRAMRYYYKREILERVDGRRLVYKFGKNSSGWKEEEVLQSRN
# How it was run: as §1
# CRX = CRX (Homo sapiens, UniProt O43186 1-299); conditions: protein: recombinant; tags: N-terminal GST; dsDNA, one strand shown
# Chain of CRX (O43186 whole entry): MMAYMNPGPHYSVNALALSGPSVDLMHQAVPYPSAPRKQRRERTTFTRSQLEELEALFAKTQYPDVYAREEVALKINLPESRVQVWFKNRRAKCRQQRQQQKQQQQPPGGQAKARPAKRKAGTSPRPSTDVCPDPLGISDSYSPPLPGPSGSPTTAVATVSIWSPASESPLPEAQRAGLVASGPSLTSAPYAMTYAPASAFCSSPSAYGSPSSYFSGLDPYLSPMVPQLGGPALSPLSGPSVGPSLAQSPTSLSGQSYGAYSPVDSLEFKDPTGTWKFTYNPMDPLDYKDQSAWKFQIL
# How it was run: as §1
# ETV1 = ETV1 (Homo sapiens, UniProt P50549 1-477); conditions: protein: recombinant; tags: N-terminal GST; dsDNA, one strand shown
# Chain of ETV1 (P50549 whole entry): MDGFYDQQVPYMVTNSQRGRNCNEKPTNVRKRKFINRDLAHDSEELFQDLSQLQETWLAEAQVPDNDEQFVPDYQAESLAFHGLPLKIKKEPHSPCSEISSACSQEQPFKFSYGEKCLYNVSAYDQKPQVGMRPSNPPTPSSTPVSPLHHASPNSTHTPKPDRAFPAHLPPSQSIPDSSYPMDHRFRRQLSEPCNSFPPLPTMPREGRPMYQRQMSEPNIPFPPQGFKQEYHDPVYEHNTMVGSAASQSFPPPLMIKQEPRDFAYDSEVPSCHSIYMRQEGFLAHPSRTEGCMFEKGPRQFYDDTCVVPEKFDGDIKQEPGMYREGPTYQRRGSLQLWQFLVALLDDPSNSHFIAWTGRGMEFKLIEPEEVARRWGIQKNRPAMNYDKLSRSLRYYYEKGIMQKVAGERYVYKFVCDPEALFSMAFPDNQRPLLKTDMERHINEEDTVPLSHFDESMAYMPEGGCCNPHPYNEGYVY
# How it was run: as §1
# ERF = molecular target: T6, ERF (Homo sapiens, UniProt P50548 1-548); conditions: protein: recombinant; tags: N-terminal GST; dsDNA, one strand shown
# T6 sequence: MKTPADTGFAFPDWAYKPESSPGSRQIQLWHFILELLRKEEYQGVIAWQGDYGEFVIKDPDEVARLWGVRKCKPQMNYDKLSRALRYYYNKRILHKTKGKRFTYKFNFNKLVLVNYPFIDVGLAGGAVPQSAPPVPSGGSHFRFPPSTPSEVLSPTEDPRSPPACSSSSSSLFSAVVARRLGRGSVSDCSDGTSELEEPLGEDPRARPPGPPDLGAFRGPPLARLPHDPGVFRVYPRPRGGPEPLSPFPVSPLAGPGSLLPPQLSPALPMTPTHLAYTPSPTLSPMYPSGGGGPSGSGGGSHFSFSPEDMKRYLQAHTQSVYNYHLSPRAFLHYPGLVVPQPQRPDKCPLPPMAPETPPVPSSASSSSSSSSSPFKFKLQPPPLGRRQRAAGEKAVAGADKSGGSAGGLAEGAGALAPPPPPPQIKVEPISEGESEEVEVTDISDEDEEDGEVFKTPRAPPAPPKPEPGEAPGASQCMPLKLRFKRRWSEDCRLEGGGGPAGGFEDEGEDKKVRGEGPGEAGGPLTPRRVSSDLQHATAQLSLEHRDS
# How it was run: as §1
# ETV3L = molecular target: T7, ETV3L (Homo sapiens, UniProt Q6ZN32 1-361); conditions: protein: recombinant; tags: N-terminal GST; dsDNA, one strand shown
# T7 sequence: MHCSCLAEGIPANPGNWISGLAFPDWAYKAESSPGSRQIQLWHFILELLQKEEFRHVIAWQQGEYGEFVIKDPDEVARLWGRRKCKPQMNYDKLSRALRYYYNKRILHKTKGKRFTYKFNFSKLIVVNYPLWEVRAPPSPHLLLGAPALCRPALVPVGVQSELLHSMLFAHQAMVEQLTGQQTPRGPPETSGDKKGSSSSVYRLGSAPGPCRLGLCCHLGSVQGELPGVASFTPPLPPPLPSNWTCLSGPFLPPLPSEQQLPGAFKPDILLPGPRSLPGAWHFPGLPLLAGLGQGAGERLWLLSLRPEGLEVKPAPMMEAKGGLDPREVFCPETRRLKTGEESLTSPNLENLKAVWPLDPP
# How it was run: as §1
# ETS2 = molecular target: T8, ETS2 (Homo sapiens, UniProt P15036 1-469); conditions: protein: recombinant; tags: N-terminal GST; dsDNA, one strand shown
# T8 sequence: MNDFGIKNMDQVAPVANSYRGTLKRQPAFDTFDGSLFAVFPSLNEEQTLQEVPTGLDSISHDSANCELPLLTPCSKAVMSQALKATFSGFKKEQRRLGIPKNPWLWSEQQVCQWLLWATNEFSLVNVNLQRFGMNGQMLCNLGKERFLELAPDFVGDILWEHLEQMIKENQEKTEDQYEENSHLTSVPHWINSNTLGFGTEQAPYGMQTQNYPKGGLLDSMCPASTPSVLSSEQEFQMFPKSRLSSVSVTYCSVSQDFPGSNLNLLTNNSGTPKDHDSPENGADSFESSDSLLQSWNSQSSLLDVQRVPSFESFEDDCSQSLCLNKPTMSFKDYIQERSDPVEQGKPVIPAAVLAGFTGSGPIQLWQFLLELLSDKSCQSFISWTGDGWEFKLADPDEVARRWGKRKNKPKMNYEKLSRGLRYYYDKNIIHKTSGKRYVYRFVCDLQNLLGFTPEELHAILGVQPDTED
# How it was run: as §1
# SPDEF = molecular target: T9, SPDEF (Homo sapiens, UniProt O95238 1-335); conditions: protein: recombinant; tags: N-terminal GST; dsDNA, one strand shown
# T9 sequence: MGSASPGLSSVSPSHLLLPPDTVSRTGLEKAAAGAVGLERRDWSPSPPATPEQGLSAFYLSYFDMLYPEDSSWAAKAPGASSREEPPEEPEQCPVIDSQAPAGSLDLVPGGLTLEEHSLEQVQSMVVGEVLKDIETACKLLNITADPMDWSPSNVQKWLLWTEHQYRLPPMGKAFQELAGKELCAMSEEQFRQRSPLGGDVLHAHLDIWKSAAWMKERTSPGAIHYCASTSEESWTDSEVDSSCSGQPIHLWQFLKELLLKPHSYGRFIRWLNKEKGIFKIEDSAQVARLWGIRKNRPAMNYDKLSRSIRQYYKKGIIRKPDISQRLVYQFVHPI
# How it was run: as §1
# ETV7 = molecular target: T10, ETV7 (Homo sapiens, UniProt Q9Y603 1-341); conditions: protein: recombinant; tags: N-terminal GST; dsDNA, one strand shown
# T10 sequence: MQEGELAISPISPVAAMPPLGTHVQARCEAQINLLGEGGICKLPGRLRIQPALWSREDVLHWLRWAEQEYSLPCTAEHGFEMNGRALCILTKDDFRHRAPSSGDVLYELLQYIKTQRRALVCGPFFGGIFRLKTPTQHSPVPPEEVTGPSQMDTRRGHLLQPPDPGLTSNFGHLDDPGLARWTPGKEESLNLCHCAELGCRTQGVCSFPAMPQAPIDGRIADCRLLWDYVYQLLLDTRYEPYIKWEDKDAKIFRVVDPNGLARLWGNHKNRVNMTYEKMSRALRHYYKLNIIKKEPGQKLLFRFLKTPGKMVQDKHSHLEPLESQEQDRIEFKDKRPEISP
# How it was run: as §1
# ELF5 = molecular target: T11, ELF5 (Homo sapiens, UniProt Q9UKW6-2 1-255); conditions: protein: recombinant; tags: N-terminal GST; dsDNA, one strand shown
# T11 sequence: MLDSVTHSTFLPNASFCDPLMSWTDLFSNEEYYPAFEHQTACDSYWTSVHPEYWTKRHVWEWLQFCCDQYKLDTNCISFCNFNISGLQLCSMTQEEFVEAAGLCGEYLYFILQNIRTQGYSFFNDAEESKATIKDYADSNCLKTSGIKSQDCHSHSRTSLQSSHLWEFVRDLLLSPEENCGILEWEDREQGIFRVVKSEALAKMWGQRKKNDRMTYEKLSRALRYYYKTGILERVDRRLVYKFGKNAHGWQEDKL
# How it was run: as §1
# ETV3 = molecular target: T12, ETV3 (Homo sapiens, UniProt P41162-2 1-143); conditions: protein: recombinant; tags: N-terminal GST; dsDNA, one strand shown
# T12 sequence: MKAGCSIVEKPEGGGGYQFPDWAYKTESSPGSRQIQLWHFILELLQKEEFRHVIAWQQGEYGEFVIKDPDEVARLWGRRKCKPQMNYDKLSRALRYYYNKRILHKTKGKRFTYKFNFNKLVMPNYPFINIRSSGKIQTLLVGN
# How it was run: as §1
# ETV6 = ETV6 (Homo sapiens, UniProt P41212 1-452); conditions: protein: recombinant; tags: N-terminal GST; dsDNA, one strand shown
# Chain of ETV6 (P41212 whole entry): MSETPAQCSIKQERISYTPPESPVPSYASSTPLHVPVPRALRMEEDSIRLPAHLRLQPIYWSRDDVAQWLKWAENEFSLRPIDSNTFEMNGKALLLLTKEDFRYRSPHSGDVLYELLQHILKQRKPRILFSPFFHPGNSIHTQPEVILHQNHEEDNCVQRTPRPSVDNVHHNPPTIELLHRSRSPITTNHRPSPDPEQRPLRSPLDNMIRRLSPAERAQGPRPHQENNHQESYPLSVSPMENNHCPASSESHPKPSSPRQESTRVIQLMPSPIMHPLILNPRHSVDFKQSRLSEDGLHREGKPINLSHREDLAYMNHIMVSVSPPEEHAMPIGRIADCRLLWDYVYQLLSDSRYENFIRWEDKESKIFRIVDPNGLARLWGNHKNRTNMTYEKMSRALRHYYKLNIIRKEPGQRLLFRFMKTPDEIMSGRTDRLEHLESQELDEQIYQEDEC
# How it was run: as §1
sequence,measurement,setting,value
AGCATT,binding signal,FEV,"1.11 fold enrichment (6-mer frequency, TF over GST control)"
same,binding signal,ETV5,"1.03 fold enrichment (6-mer frequency, TF over GST control)"
same,binding signal,HSF1,"1.2 fold enrichment (6-mer frequency, TF over GST control)"
same,binding signal,SPIC,"1.03 fold enrichment (6-mer frequency, TF over GST control)"
same,binding signal,ELF4,"1.11 fold enrichment (6-mer frequency, TF over GST control)"
same,binding signal,ELK4,"1.08 fold enrichment (6-mer frequency, TF over GST control)"
same,binding signal,ETV2,"1.06 fold enrichment (6-mer frequency, TF over GST control)"
same,binding signal,ELF3,"1.22 fold enrichment (6-mer frequency, TF over GST control)"
same,binding signal,CRX,"1.32 fold enrichment (6-mer frequency, TF over GST control)"
same,binding signal,ETV1,"1.13 fold enrichment (6-mer frequency, TF over GST control)"
same,binding signal,ERF,"1.04 fold enrichment (6-mer frequency, TF over GST control)"
same,binding signal,ETV3L,"1.06 fold enrichment (6-mer frequency, TF over GST control)"
same,binding signal,ETS2,"1.11 fold enrichment (6-mer frequency, TF over GST control)"
same,binding signal,SPDEF,"1.02 fold enrichment (6-mer frequency, TF over GST control)"
same,binding signal,ETV7,"1.14 fold enrichment (6-mer frequency, TF over GST control)"
same,binding signal,ELF5,"1.1 fold enrichment (6-mer frequency, TF over GST control)"
same,binding signal,ETV3,"1.09 fold enrichment (6-mer frequency, TF over GST control)"
same,binding signal,ETV6,"1.14 fold enrichment (6-mer frequency, TF over GST control)"
